# Data taken from article PMC6212833.
# In all, about 2,000 compounds were measured (“B-score”: median about -0.0024, highest 2% from about 4 on). The list comes from a sample in which the highest values are over-represented; it also holds similar structures and randomly drawn compounds.
# Tested on: Balamuthia mandrillaris (ATCC PRA-291) trophozoites, axenic culture
# Assay: primary screen, b score
# Details: 20 µM
# Summary of the method: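 Trophozoites (3,000/well) in axenic medium exposed to library drugs at 20 µM in 0.2% DMSO for 72 h; viability by CellTiter Glo luminescence at 2, 4 and 8 h. Controls: vehicle and freeze-thaw amoeba lysate; B-score corrects row, column and edge effects.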
row,Structure (SMILES),B-score
1,CN(C)CC/C=C1/c2ccccc2Sc2ccc(Cl)cc21 [285943-L2],-0.683
2,CCN(CC)CCOC(=O)C(c1ccccc1)c1ccccc1,-1.55
3,FC(F)(F)C(F)(F)C(F)(F)C(F)(F)C(F)(F)C(F)(F)C(F)(F)C(F)(F)Br,1.01
4,Cc1ccsc1/C=C/C1=NCCCN1C,2.44
5,CN1CCN(CC(=O)N2c3ccccc3C(=O)Nc3cccnc32)CC1,-0.953
6,C=C1CC[C@H](O)C/C1=C/C=C1\CCCC2(C)C1CCC2C(C)CCCC(C)C (stereo partly drawn),-1.18
7,O=c1oc2cc(O)ccc2s1,1.79
8,CO[C@H]1O[C@@H]2O[C@@]3(C)CC[C@H]4[C@H](C)CC[C@@H]([C@H]1C)[C@@]24OO3,7.12
9,C[C@@H]1CC[C@H]2[C@@H](C)C(=O)O[C@@H]3O[C@@]4(C)CC[C@@H]1[C@]32OO4,11.9
10,COC1O[C@@H]2O[C@@]3(C)CC[C@H]4[C@H](C)CC[C@@H]([C@H]1C)[C@@]24OO3 (stereo partly drawn),-0.0904
11,C[C@@H]1CC[C@H]2[C@@H](C)C(O)O[C@@H]3O[C@@]4(C)CC[C@@H]1[C@]32OO4 (stereo partly drawn),8.14
12,CC(=O)[C@H]1CC[C@H]2[C@@H]3CC=C4C[C@@H](OC(=O)CCC(=O)O)CC[C@]4(C)[C@H]3CC[C@]12C,-2.77
14,C/N=C(\NC)NCc1ccccc1,-0.109
15,Cc1c(O)c(=O)ccn1C,-3.39
16,O=C1CN2Cc3c(ccc(Cl)c3Cl)N=C2N1,1.87
17,CCN(CC)CCOc1ccc(/C(=C(\Cl)c2ccccc2)c2ccccc2)cc1,-1.4
18,CC(=O)OC(C)C[N+](C)(C)C (stereo not drawn),1.98
19,CCN1CCN(C(=O)NC(C(=O)N[C@@H]2C(=O)N3[C@@H]2SC(C)(C)[C@@H]3C(=O)O)c2ccccc2)C(=O)C1=O (stereo partly drawn),2.04
20,C=C1c2cccc(O)c2C(O)=C2C(=O)[C@]3(O)C(O)=C(C(N)=O)C(=O)[C@@H](N(C)C)[C@@H]3[C@@H](O)[C@H]12,-0.0267
21,Oc1nc2ccccc2n1CCCN1CCC(n2c(O)nc3cc(Cl)ccc32)CC1,-1.5
22,C[C@H](COc1ccccc1)N[C@H](C)[C@H](O)c1ccc(O)cc1,0.0782
23,NC[C@@H]1O[C@H](O[C@H]2[C@@H](O)[C@H](O[C@@H]3[C@@H](O)[C@H](N)C[C@H](N)[C@H]3O[C@H]3O[C@H](CN)[C@@H](O)[C@H](O)[C@H]3N)O[C@@H]2CO)[C@H](N)[C@@H](O)[C@@H]1O,1.53
24,CC#C[C@]1(O)CCC2C3CCC4=CC(=O)CCC4=C3[C@@H](c3ccc(N(C)C)cc3)C[C@@]21C (stereo partly drawn),2.28
25,CN1CCC(=C2c3ccccc3CCc3sccc32)CC1,-0.3
26,CC(=O)OCC(CCn1cnc2cnc(N)nc21)COC(C)=O,0.28
27,CCC(=O)Oc1ccc2c(c1)CC[C@@H]1[C@@H]2CC[C@]2(C)[C@@H](OC(=O)CC)CC[C@@H]12,-3.91

row,Structure (SMILES),B-score
1,COc1ccc(CCN2CCC(Nc3nc4ccccc4n3Cc3ccc(F)cc3)CC2)cc1,-0.484
2,Clc1ccc(Cn2c(CN3CCCC3)nc3ccccc32)cc1,0.738
3,Cc1nc2ccccc2n1Cc1ccc(Cl)cc1,6.45
4,CCOC(=O)C1=C[C@@H](OC(CC)CC)[C@H](NC(C)=O)[C@@H](N)C1,-0.221
5,Cc1c(-c2cnccn2)ssc1=S,1.58
6,Cc1c(NC(=O)c2cccnc2)c(=O)n(-c2ccccc2)n1C,12.5
7,Cc1c(N(C)C)c(=O)n(-c2ccccc2)n1C,2.34
8,Cc1c(NC(C)C)c(=O)n(-c2ccccc2)n1C,-2.14
9,CNC[C@H](O)[C@@H](O)[C@H](O)[C@H](O)CO [757068-L2],1.95
10,C[C@]1(Cn2ccnn2)C(C(=O)O)N2C(=O)CC2S1(=O)=O (stereo partly drawn),-2.49
11,OC(CCN1CCCCC1)(c1ccccc1)C1CCCCC1 (stereo not drawn),0.407
12,COc1c(N2CCNC(C)C2)c(F)cc2c(=O)c(C(=O)O)cn(C3CC3)c12 (stereo not drawn),0.0884
13,C[C@@H]1CN(c2c(F)c(F)c3c(=O)c(C(=O)O)cn(C4CC4)c3c2F)C[C@H](C)N1,-1.44
14,C[n+]1c2cc(N)ccc2cc2ccc(N)cc21,20.4
15,Nc1ccc2cc3ccc(N)cc3nc2c1,1.36
16,CC[n+]1c(-c2ccccc2)c2cc(N)ccc2c2ccc(N)cc21,3.74
17,O=C(O)/C=C/C(=O)O,0.597
18,CCCCCCCCCCCCCCCC(=O)OC/C=C(C)/C=C/C=C(C)/C=C/C1=C(C)CCCC1(C)C,-0.008
19,O=C(CCCN1CC=C(n2c(O)nc3ccccc32)CC1)c1ccc(F)cc1,-6.32
20,CCCc1cc(C(N)=S)ccn1,3.08
21,O=C(O)[C@H](O)[C@@H](O)[C@H](O)[C@H](O)CO,0.99
22,N=C(N)c1ccc(OCCCCCOc2ccc(C(=N)N)cc2)cc1,15.2
23,CCCCOc1ccc(C(=O)CCN2CCCCC2)cc1 [130801-L6],-2.14
24,CCCCOc1ccc(C(=O)CCN2CCCCC2)cc1 [130801-L5],-1.2
25,CC(C)(O/N=C(\C(=O)N[C@@H]1C(=O)N2C(C(=O)O)=C(C[n+]3ccccc3)CS[C@H]12)c1csc(N)n1)C(=O)O,1.87
26,CN[C@H](CC(C)C)C(=O)N[C@H]1C(=O)N[C@@H](CC(N)=O)C(=O)N[C@H]2C(=O)N[C@H]3C(=O)N[C@H](C(=O)N[C@H](C(=O)O)c4cc(O)cc(O)c4-c4cc3ccc4O)[C@H](O)c3ccc(c(Cl)c3)Oc3cc2cc(c3O[C@@H]2O[C@H](CO)[C@@H](O)[C@H](O)[C@H]2O[C@H]2C[C@](C)(N)[C@H](O)[C@H](C)O2)Oc2ccc(cc2Cl)[C@H]1O,-0.857
27,Oc1ccc2c3c1O[C@H]1[C@@H](O)CC[C@@]4(O)[C@@H](C2)N(CC2CCC2)CC[C@]314,0.0386
